The residual activity is the signal under treatment as a percentage of the control signal.

Experimental findings from ChEMBL document CHEMBL2218924, “A broad activity screen in support of a chemogenomic map for kinase signalling research and drug discovery” (Biochem J, 2013) are described below.

The target of the first assay is T1, Myotonin-protein kinase (Homo sapiens) (UniProt Q09013).
T1 sequence (whole entry): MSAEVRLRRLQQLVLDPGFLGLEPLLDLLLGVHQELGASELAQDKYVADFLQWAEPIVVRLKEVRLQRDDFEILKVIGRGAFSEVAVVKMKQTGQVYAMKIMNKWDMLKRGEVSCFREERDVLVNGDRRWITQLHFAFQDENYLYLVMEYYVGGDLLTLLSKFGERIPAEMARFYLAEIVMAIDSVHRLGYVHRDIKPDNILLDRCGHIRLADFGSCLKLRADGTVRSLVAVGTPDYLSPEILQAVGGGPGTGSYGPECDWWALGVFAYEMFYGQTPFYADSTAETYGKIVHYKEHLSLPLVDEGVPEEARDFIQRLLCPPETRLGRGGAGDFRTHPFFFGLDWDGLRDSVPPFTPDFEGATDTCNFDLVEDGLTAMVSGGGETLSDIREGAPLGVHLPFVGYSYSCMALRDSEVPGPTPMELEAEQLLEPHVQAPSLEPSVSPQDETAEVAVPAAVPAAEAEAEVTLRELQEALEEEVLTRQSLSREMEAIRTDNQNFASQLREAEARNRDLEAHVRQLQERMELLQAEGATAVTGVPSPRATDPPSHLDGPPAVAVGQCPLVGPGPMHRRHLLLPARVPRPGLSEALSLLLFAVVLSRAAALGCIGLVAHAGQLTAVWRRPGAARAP
Particulars: at 1 µM.
For `O=c1c2ccccc2[nH]c(=S)n1CCN1CCC(=C(c2ccc(F)cc2)c2ccc(F)cc2)CC1`, the residual activity was 105%.
On the same count and under the same terms, with `O=[N+]([O-])c1ccc(-c2nc(-c3ccc(F)cc3)c(-c3ccncc3)[nH]2)cc1` the figure was 96%; with `O=C1Nc2cc(Br)ccc2/C1=C1/Nc2ccccc2/C1=N\O`, 110%; with `O=Nc1c(-c2c(O)[nH]c3ccccc23)[nH]c2ccccc12`, 109%.
Consider `CC[n+]1c(/C=C/N(C)c2ccccc2)n(-c2ccccc2)c2ccc(-c3nc4ccccc4s3)cc21`, for which the residual activity is 120%.
Turning to `CC(C)n1cnc2/c(=N/c3cccc(Cl)c3)nc(NCCO)[nH]c21`, the residual activity was 124%.
The same measure, in the same setting: with `Oc1n[nH]c2nnc(-c3c(-c4ccccc4)nn4ccccc34)cc12` the figure was 69%; with `CCN(CC)CCCCN1c2ccccc2Oc2ccc(Cl)cc21`, 120%.
Same read-out and setting: with `Cn1nc2c3c(cccc31)C(=O)c1ccccc1-2` the figure was 127%; with `NC(=O)c1ccc2[nH]c(-c3ccc(Oc4ccc(Cl)cc4)cc3)nc2c1`, 107%; with `COc1cc2ncnc(N3CCN(C(=O)Nc4ccc(Oc5ccccc5)cc4)CC3)c2cc1OC`, 115%.
Same read-out and setting: to `CC(=O)O/N=C1\C(=C2\C(=O)Nc3cc(Br)ccc32)Nc2ccccc21` belongs 106%.
`Ic1cccc(CSc2nnc(-c3ccncc3)o2)c1`: the residual activity came to 82%.
The same measure, in the same setting: with `COc1cc2ncnc(Nc3ccc(Oc4ccccc4)cc3)c2cc1OC` the figure was 98%; with `Cc1nc2cc3nc(-c4cccs4)cnc3cc2n1C`, 113%; with `O=C1NC(=O)/C(=C/c2ccc3c(c2)OC(F)(F)O3)S1`, 104%.
Same read-out and setting: with `COc1ccc(C(=O)Nc2sc3c(c2C(N)=O)CCCC3)cc1OC` the figure was 113%.
Same read-out and setting: to `C[C@@H](N)[C@H]1CC[C@H](C(=O)Nc2ccncc2)CC1` belongs 95%.
Consider `N#C/C(=C(\N)Sc1ccc(N)cc1)c1ccccc1C(F)(F)F`, for which the residual activity stood at 95%.
Turning to `CC(C)n1cnc2c(NCc3ccccc3)nc(NCCCO)nc21`, the residual activity worked out at 94%.
On the same count and under the same terms, with `Cn1cc(/C=C2\C(=O)Nc3ccc(S(N)(=O)=O)cc32)c2ccccc21` the figure was 80%; with `O=C1NC(=O)c2cc(Nc3ccc(F)cc3)c(Nc3ccc(F)cc3)cc21`, 125%.
The same measure, in the same setting: to `Cc1ccc(S(=O)(=O)/C=C/C#N)cc1` belongs 125%.
`CNc1cc2c(Nc3cccc(Br)c3)ncnc2cn1`: the residual activity was determined as 107%.
Consider `Oc1ccc(-c2nc(-c3ccc(F)cc3)c(-c3ccncc3)[nH]2)cc1`, for which the residual activity stood at 112%.
On the same count and under the same terms, with `CN(C)c1ccc(/C=C2\C(=O)Nc3ccccc32)cc1` the figure was 111%; with `O=c1cc(-c2cccc3c2Sc2ccccc2S3)oc(N2CCOCC2)c1`, 120%.
For the compound `Cc1ccc(NC2=CC(=O)c3sc(C)nc3C2=O)cc1`, the residual activity worked out at 121%.
As for `COc1ccc(OC)c2c(=S)c3ccccc3[nH]c12`, the residual activity was 120%.
Same read-out and setting: to `Nc1cccc(-c2cc3c(Oc4cccc(O)c4)ncnc3[nH]2)c1` belongs 98%.
The same measure, in the same setting: to `COc1ccc(CNc2nc(N(CCO)CCO)nc3c2ncn3C(C)C)cc1` belongs 104%.
The same measure, in the same setting: to `Cn1cnc2cc3c(Nc4cccc(Br)c4)ncnc3cc21` belongs 112%; to `O=C1c2ccccc2-[n+]2ccc3c([nH]c4ccccc43)c21`, 101%; to `O=C(O)c1ccc2c3c1cccc3c(=O)n1c3ccccc3nc21`, 92%.
In the case of `COc1ccc(S(=O)(=O)N(CCO)c2ccccc2CN(C)C/C=C/c2ccc(Cl)cc2)cc1`, the residual activity was 99%.

In a further assay the target is T1, Myotonin-protein kinase (Homo sapiens). The conditions noted are these: at 10 µM.
With `O=c1c2ccccc2[nH]c(=S)n1CCN1CCC(=C(c2ccc(F)cc2)c2ccc(F)cc2)CC1`, the residual activity came out at 108%.
The same measure, in the same setting: with `O=[N+]([O-])c1ccc(-c2nc(-c3ccc(F)cc3)c(-c3ccncc3)[nH]2)cc1` the figure was 93%; with `O=C1Nc2cc(Br)ccc2/C1=C1/Nc2ccccc2/C1=N\O`, 84%.
For `O=Nc1c(-c2c(O)[nH]c3ccccc23)[nH]c2ccccc12`, the residual activity was 83%.
The same measure, in the same setting: with `CC[n+]1c(/C=C/N(C)c2ccccc2)n(-c2ccccc2)c2ccc(-c3nc4ccccc4s3)cc21` the figure was 121%; with `CC(C)n1cnc2/c(=N/c3cccc(Cl)c3)nc(NCCO)[nH]c21`, 74%; with `Oc1n[nH]c2nnc(-c3c(-c4ccccc4)nn4ccccc34)cc12`, 83%.
Still for that read-out and setting: to `CCN(CC)CCCCN1c2ccccc2Oc2ccc(Cl)cc21` belongs 136%.
Still for that read-out and setting: to `Cn1nc2c3c(cccc31)C(=O)c1ccccc1-2` belongs 84%; to `NC(=O)c1ccc2[nH]c(-c3ccc(Oc4ccc(Cl)cc4)cc3)nc2c1`, 83%; to `COc1cc2ncnc(N3CCN(C(=O)Nc4ccc(Oc5ccccc5)cc4)CC3)c2cc1OC`, 142%.
With `CC(=O)O/N=C1\C(=C2\C(=O)Nc3cc(Br)ccc32)Nc2ccccc21`, the residual activity is 89%.
Same read-out and setting: with `Ic1cccc(CSc2nnc(-c3ccncc3)o2)c1` the figure was 81%; with `COc1cc2ncnc(Nc3ccc(Oc4ccccc4)cc3)c2cc1OC`, 139%.
`Cc1nc2cc3nc(-c4cccs4)cnc3cc2n1C`: the residual activity stood at 117%.
Same read-out and setting: to `O=C1NC(=O)/C(=C/c2ccc3c(c2)OC(F)(F)O3)S1` belongs 104%.
`COc1ccc(C(=O)Nc2sc3c(c2C(N)=O)CCCC3)cc1OC`: the residual activity worked out at 127%.
The same measure, in the same setting: to `C[C@@H](N)[C@H]1CC[C@H](C(=O)Nc2ccncc2)CC1` belongs 95%.
On the same count and under the same terms, to `N#C/C(=C(\N)Sc1ccc(N)cc1)c1ccccc1C(F)(F)F` belongs 85%.
The same measure, in the same setting: with `CC(C)n1cnc2c(NCc3ccccc3)nc(NCCCO)nc21` the figure was 87%.
As for `Cn1cc(/C=C2\C(=O)Nc3ccc(S(N)(=O)=O)cc32)c2ccccc21`, the residual activity is 120%.
On to `O=C1NC(=O)c2cc(Nc3ccc(F)cc3)c(Nc3ccc(F)cc3)cc21`, for which the residual activity came to 129%.
Still for that read-out and setting: to `Cc1ccc(S(=O)(=O)/C=C/C#N)cc1` belongs 100%; to `CNc1cc2c(Nc3cccc(Br)c3)ncnc2cn1`, 113%.
Still for that read-out and setting: with `Oc1ccc(-c2nc(-c3ccc(F)cc3)c(-c3ccncc3)[nH]2)cc1` the figure was 88%; with `CN(C)c1ccc(/C=C2\C(=O)Nc3ccccc32)cc1`, 130%.
Still for that read-out and setting: to `O=c1cc(-c2cccc3c2Sc2ccccc2S3)oc(N2CCOCC2)c1` belongs 105%.
In the case of `Cc1ccc(NC2=CC(=O)c3sc(C)nc3C2=O)cc1`, the residual activity turned out to be 91%.
The same measure, in the same setting: with `COc1ccc(OC)c2c(=S)c3ccccc3[nH]c12` the figure was 87%; with `Nc1cccc(-c2cc3c(Oc4cccc(O)c4)ncnc3[nH]2)c1`, 84%.
Same read-out and setting: with `COc1ccc(CNc2nc(N(CCO)CCO)nc3c2ncn3C(C)C)cc1` the figure was 73%.
Same read-out and setting: to `Cn1cnc2cc3c(Nc4cccc(Br)c4)ncnc3cc21` belongs 111%; to `O=C1c2ccccc2-[n+]2ccc3c([nH]c4ccccc43)c21`, 80%; to `O=C(O)c1ccc2c3c1cccc3c(=O)n1c3ccccc3nc21`, 83%.
Consider `COc1ccc(S(=O)(=O)N(CCO)c2ccccc2CN(C)C/C=C/c2ccc(Cl)cc2)cc1`, for which the residual activity was determined as 89%.
